# Reference: PubChem BioAssay AID525 (The Scripps Research Institute Molecular Screening Center, 2006)
# The whole screen tested about 65,000 compounds, of which about 360 (0.55%) were called active. What follows is part of a selection rich in actives, with near analogues and random picks from the rest. Unmarked numbers belong to inactive results.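 The calls were made as follows: active = inhibition above the mean inhibition of all tested compounds plus 3 SD (cut at about 48% in these data); inactive = the rest.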
# Biological target: Steroidogenic factor 1 (Homo sapiens) (UniProt Q13285)
# Assay: suppressors of SF-1 driven luciferase transcription – cell-based, CHO-K1, Gal4-SF-1 LBD, luciferase luminescence, primary screen (AID 525);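 also: 0% = SF-1 transfected cells with DMSO and 100% = mock-transfected cells lacking SF-1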
# Conditions: CHO-K1 Gal4-SF-1 LBD luciferase reporter; at 10 µM; hits give high values
# Steroidogenic factor 1 (Homo sapiens), sequence (Q13285 whole entry, looked up, the tested form may be a part): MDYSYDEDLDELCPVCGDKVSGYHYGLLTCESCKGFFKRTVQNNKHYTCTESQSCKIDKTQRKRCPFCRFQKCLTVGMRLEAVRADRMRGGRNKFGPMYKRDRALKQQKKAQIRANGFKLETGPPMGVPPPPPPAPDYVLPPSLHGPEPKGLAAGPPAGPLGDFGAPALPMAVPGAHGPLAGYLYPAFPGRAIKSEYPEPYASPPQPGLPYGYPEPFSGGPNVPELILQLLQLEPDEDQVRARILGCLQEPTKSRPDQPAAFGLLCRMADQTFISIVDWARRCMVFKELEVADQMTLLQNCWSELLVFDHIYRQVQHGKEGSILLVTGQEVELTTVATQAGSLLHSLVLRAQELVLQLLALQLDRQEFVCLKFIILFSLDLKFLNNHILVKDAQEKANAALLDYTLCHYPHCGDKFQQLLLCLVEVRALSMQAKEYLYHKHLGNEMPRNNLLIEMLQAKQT
row,Compound,inhibition
1,COc1ccc(-c2cc(C(=O)NC(C(=O)O)C(C)C)c(C)o2)cc1OC (centres undefined),-56.5%
2,Cc1ccc(OCC(=O)Nc2ccc(-c3nnc(-c4ccco4)o3)cc2)cc1,-65.5%
3,Nc1ccc(-c2nnc(-c3ccc(-c4ccccc4)cc3)o2)cc1,-55.2%
4,COc1ccc(C(CC(=O)O)NC(=O)Cc2ccccc2)cc1 (centres undefined),10.8%
5,C/C(=N\O)C1(C)N(O)C(C)(C)C(c2ccc(Br)cc2)=[N+]1[O-] (centres undefined),8.5%
6,CCOC(=O)N1CCN(C(=O)C2CCCN(c3ncnc4c3sc3cccc(F)c34)C2)CC1 (centres undefined),2.8%
7,CCCC(=O)C1=C(N(C)c2ccccc2)CC(C)(C)C(C(=O)OC)C1=O (centres undefined),-2.3%
8,CC(C)(C)NC(=O)Cn1nnc(-c2ccccc2Cl)n1,-50%
9,CN(c1ccc(C(=O)NCCC2=CCCCC2)cc1)S(C)(=O)=O,-55.4%
10,Cc1noc(COc2ccccc2OCC(O)CNC(C)(C)C)n1 (centres undefined),0.5%
11,Clc1cccc(Cl)c1Cn1nnc(-c2cccs2)n1,-50.8%
12,O=C(CN1C(=O)COc2ccccc21)NCCN1CCc2ccccc2C1,1.3%
13,CC(C)OCCCNc1ncnc2c1[nH]c1ccc(F)cc12,84.1% (active)
14,O=C(NCc1ccccc1)C1C(=O)N(Cc2ccccc2)C(=O)C1C1(O)CCCC1 (centres undefined),4.4%
15,CCN(c1ccccc1)S(=O)(=O)c1ccc(N)cc1,-8.5%
16,CCOC(=O)CCC(=O)OCC(=O)NC(C)C1CC2CCC1C2 (centres undefined),0.5%
17,CCC(=O)Nc1ccc2c(c1)nc(CCN1CCN(C)CC1)n2C,2.6%
18,CC(C)(CNCC(O)c1ccccc1)N1CCOCC1 (centres undefined),-12.6%
19,CCn1c(CNc2ccc(OC)cc2)nnc1SCC(=O)c1ccc(OC)cc1,9.6%
20,O=S(=O)(c1cccs1)N1CCc2ccccc2C1,12.2%
21,O=C(Nc1ccc(Cl)cn1)c1cnn2cccnc12,-63.8%
22,COc1cccc(-c2nc3n(n2)C(c2ccccc2Cl)C(C(N)=O)=C(C)N3)c1 (centres undefined),17.2%
23,CCCOc1ccc(/C(O)=C2/C(=O)C(=O)N(CCN(C)C)C2c2ccc(OC)c(OC)c2)cc1 (centres undefined),-2.4%
24,CC12CN(Cc3ccccc3)CC(C)(CN(Cc3ccccc3)C1)C2=NO,25.5%
25,COc1ccc(N2C(=O)C3CCCN3C2c2cc(OC)c(OC)cc2OC)cc1 (centres undefined),2.8%

row,Compound,inhibition
1,O=C(COc1ccc(Cl)cc1)Nc1ccccc1CO,-29%
2,Cc1csc(NC(=O)C2CCCN2C(=O)OCC(C)C)n1 (centres undefined),5.9%
3,COCCN(CC(=O)Nc1ccccc1C)S(=O)(=O)c1ccc(S(=O)(=O)N2CCCC2)cc1,0.4%
4,CC(C)C(c1nnnn1Cc1ccccc1)N1CCC(C(N)=O)CC1 (centres undefined),7.4%
5,CCOc1ccc(-c2nnc(-c3ccco3)o2)cc1,48% (active)
6,CC(C)C(=O)Nc1cccc(C(=O)Nc2ccc3c(c2)OCO3)c1,-55%
7,CCOC(=O)c1ccc(-c2ccc(C(=O)Nc3cccnc3)o2)cc1,-51.3%
8,Cc1[nH]c2ccc(S(N)(=O)=O)cc2c1C,-22.2%
9,O=C(C1CCN(S(=O)(=O)c2cnc[nH]2)CC1)N1CCN(Cc2ccc3c(c2)OCO3)CC1,6.1%
10,Fc1ccc2[nH]c3c(N4CCN(Cc5ccc6c(c5)OCO6)CC4)ncnc3c2c1,83.3% (active)
11,O=C(c1cccc(C(=O)N2CCc3ccccc32)n1)N1CCc2ccccc21,0.9%
12,Cc1noc(/C=C/N(C)C)c1S(=O)(=O)N1CCCC(C(=O)NCc2ccco2)C1 (centres undefined),15%
13,Cn1c(NC(=O)c2ccco2)c(-c2ccccc2Cl)c(=O)c2ccccc21,-7.6%
14,O=C(Nc1ccccc1F)c1cc(S(=O)(=O)N2CCCCC2)cs1,4.9%
15,Cc1cc2nc(-c3ccc(NC(=O)c4cccnc4)cc3)oc2cc1C,-54.8%
16,CS(=O)(=O)c1ccc2nc(NC(=O)CN3CCCCCC3)sc2c1,3.7%
17,COc1ccc(CCNC(=O)CSc2nc(C)nc3c2oc2ccccc23)cc1OC,-27.3%
18,CCOC(=O)CNC(=O)CSc1nnc(-c2cccc(OC)c2)n1CC,12.5%
19,O=C(Nc1ccc(NC(=O)c2cccs2)cn1)c1ccco1,-73.3%
20,CCCOc1ccccc1C(=O)NCCCC(=O)O,-3.2%
21,CCOC(=O)[C@H]1CCC[C@@H](NS(=O)(=O)c2ccc(NC(C)=O)cc2)C1,-18.3%
22,CC(C)(C)n1nc2c(c1NC(=O)c1ccc(S(=O)(=O)N3CCCC3)cc1)CS(=O)C2 (centres undefined),6.6%
23,O=S(=O)(Nc1ccc2nc(-c3ccco3)[nH]c2c1)c1ccccc1,-53.5%
24,O=C(CN1C(=O)COc2ccccc21)Nc1ccc(F)cc1,8.5%
25,COc1ccc(N2CC(C)Cn3c2nc2c3c(=O)n(Cc3ccccc3F)c(=O)n2C)c(OC)c1 (centres undefined),-2.3%

row,Compound,inhibition
1,C=CCNC(=O)CCCOc1cccc(C)c1,-11.2%
2,COc1ccc(CCNC(=O)CN2CCC(n3nnc4cc(F)ccc43)CC2)cc1OC,-4.4%
3,Fc1ccc2[nH]c3c(N4CCSCC4)ncnc3c2c1,58.1% (active)
4,CC(C)CNC(=O)c1cc(-c2ccc(Br)cc2)on1,-52.5%
5,O=C(NCCN1C(=O)C2C3C=CC(C3)C2C1=O)Nc1ccccn1 (centres undefined),-7.6%
6,COc1ccccc1Nc1ncnc2c1oc1ccccc12,-91.8%
7,CCC(=O)N1CCN=C1SCc1ccc(F)cc1,-14.3%
8,COC(=O)c1c(NC(=O)c2cccs2)sc2c1CCCC2,-28.2%
9,CCCCCCOC(=O)NCC(O)c1ccccc1 (centres undefined),-52.5%
10,Cc1nnc(SCC(=O)NCc2cccs2)[nH]c1=O,13.6%
11,CCOC(=O)c1sc(N(Cc2ccccc2)C(=O)CN2C(=O)CN(C)C2=O)nc1C,3.4%
12,COc1ccc(CCN2CNc3c(c(=O)n(C)c(=O)n3C)C2)cc1OC,-1.5%
13,CCOC(=O)N1CCN(C(=O)C2CCN(c3ncnc4c3sc3cccc(F)c34)CC2)CC1,55.2% (active)
14,COCc1[nH]nc2c1C(C1C=CCCC1)C(C#N)=C(N)O2 (centres undefined),-8%
15,COC(=O)c1ccc(NC(=O)c2ccco2)cc1,-85.3%
16,CCOc1cc(C(=O)N2CCc3cc(OC)c(OC)cc3C2)ccc1OC(F)F,77.3% (active)
17,O=C(NCc1ccco1)c1cc2sccc2n1Cc1ccc(F)cc1,11%
18,COc1ccc(N2C(=O)CCC(C(=O)Nc3ccccn3)C2c2ccc(OC)c(OC)c2)cc1 (centres undefined),-11%
19,O=C(CN1C(=O)C2C3C=CC(C3)C2C1=O)NCC1COc2ccccc2O1 (centres undefined),-7.1%
20,O=C(OCC(=O)c1cccs1)C1=COCCO1,-24.5%
21,CCN(CC)c1ccc(C(=O)OCC(=O)c2ccco2)cc1,-53.6%
22,CC1CN(C2CCCCC2)c2nc3c(c(=O)n(C)c(=O)n3C)n2C1 (centres undefined),-1.7%
23,Cn1c(=O)c2c(nc(SCC(=O)Nc3ccccc3N3CCCCC3)n2C)n(C)c1=O,-2.8%
24,COCc1cc(C)nc(SCC(=O)Nc2cccc(C)c2)c1C#N,2.8%
25,NC(=O)C1CC=CCC1C(=O)OCC(Cl)=C(Cl)Cl (centres undefined),38.2%

row,Compound,inhibition
1,COc1ccccc1N1CC(O)=C(c2nc3ccccc3s2)C1=N,-13.3%
2,Fc1cc(F)c2nc(N3CCOCC3)sc2c1,-52.6%
3,COc1cc2cc(CN(CCN3CCCC3)C(=O)Nc3ccccc3Cl)c(=O)[nH]c2cc1OC,8.5%
4,O=C(O)C1CCCN(S(=O)(=O)c2cccc3cccnc23)C1 (centres undefined),-5.7%
5,CN(C)c1ccc(CNC23CN4CN(CN(C4)C2)C3)cc1,14.1%
6,Cc1ccsc1C(=O)OCC(=O)c1cc(C)n(CC2CCCO2)c1C (centres undefined),80.5% (active)
7,O=C1CCC(Cc2ccccc2)N1 (centres undefined),7.6%
8,COc1ccc(C2=NOC(C(=O)NCc3ccco3)C2)cc1OC (centres undefined),-23.3%
9,CCNC(=O)CCc1nc(-c2ccc(C(C)(C)C)cc2)no1,86.4% (active)
10,CC(=O)c1c(N2CCOCC2)nc(=S)n(Cc2ccccc2)c1C,4.9%
11,COCc1cc(C)nc(Nc2cc(C)ccc2C)c1C#N,3.4%
12,NC(=O)CCCC1=NS(=O)(=O)c2ccccc2N1,10.1%
13,COc1cccc(N(CC(=O)NC2CCCC2)C(=O)Cn2nnc(-c3ccc(C)cc3)n2)c1,-13.3%
14,CCOC(=O)C1=C(C)NC(C)=C(C(=O)OCC)C1c1ccccn1,6.7%
15,CC[C@]1(O)C[C@@H]2CN(CCc3c([nH]c4ccccc34)[C@@](C(=O)OC)(c3cc4c(cc3OC)N(C)[C@H]3[C@@](O)(C(=O)OC)[C@H](OC(C)=O)[C@]5(CC)C=CCN6CC[C@]43[C@@H]65)C2)C1,73.1% (active)
16,Clc1ccc(Cc2nnc(-c3cccs3)o2)cc1,-59.5%
17,COc1cc(C2C3C(=O)N(c4ccccc4)C(=O)C3ON2c2ccccc2)ccc1O (centres undefined),-51.7%
18,O=C(COc1ncnc2ccccc12)NC(=O)NCc1ccccc1,2.4%
19,c1cc(-n2cnnn2)ccc1NC1=NCCC1,9.1%
20,CCCCOc1ccc(-c2nnc(-c3ccco3)o2)cc1,-23.7%
21,O=C(c1cnn2ccccc12)N1CCc2ccccc21,-111%
22,COC(=O)N1CN(C(=O)OC)CN(C(=O)OC)C1,-1.7%
23,CCCNC(=O)C1CC(=O)N(c2ccc(OCC(=O)Nc3cccc(C)c3C)cc2)C1 (centres undefined),-1%
24,Cc1ccc(-c2nnc(SC(C)C#N)n2N)cc1 (centres undefined),-9.5%
